From PubChem BioAssay
A selection: hits, their analogues and other compounds. The true share with any hit is near 0.91%.
TR SRC2 fluor cs – counter-screen for TRb-SRC2 inhibitors: fluorescence interference; TRb/SRC2 Texas Red total fluorescence interference; Potency, µM (titrated, usually from 106 µM), without a hit: at the top dose fluorescence change, negative = quenching; 280,000 compounds, 0.29% hits; active = well fitted curve in either direction with a large enough effect; inconclusive = small, poorly fitted or top-dose-only effect
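Flags fluorescent or light-absorbing compounds by total fluorescence, S + 2P, at 555 nm excitation and 632 nm emission. Mixture: 20 nM Texas Red SRC2 peptide, 0.6 uM human TRb LBD, 1 uM T3, 5% DMSO; compound exposure 5 h at ambient temperature.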
APE1 inh-1 – blocks human APE1 abasic DNA cleavage. 350,000 compounds, 0.35% hits. recombinant APE1, TAMRA/BHQ-2 abasic DNA cleavage fluorescence. Potency, µM (doses to about 65.8 µM), for inactives: at the top dose activity change, negative = inhibition, actives largely listed as inhibitors;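 also: plate controls were vehicle for no effect and reference inhibitor for full effect; nearly all actives have a fitted effect of over 55% in size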
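Measures dequenching upon AP-site incision of a 5'-TAMRA/3'-BHQ-2 THF-containing duplex, 50 nM; human APE1 0.75 nM after 15 min room-temperature exposure to compound; kinetic three-point read at one-minute spacing.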
BLM inh – inhibitors of human Bloom syndrome helicase BLM; 350,000 compounds, 0.2% hits; P54132; Potency, µM (top dose mostly 56.1 µM), without a hit: at the top dose activity change, negative = inhibition, usual class: inhibitors; AID 2528; recombinant BLM DNA unwinding, fluorescence dequenching;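 also: plate controls were vehicle for no effect and no enzyme for full effect; nearly all actives have a fitted effect of over 35% in size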
RECQ1 inh-1 – inhibitors of human RECQ1 DNA helicase; P46063; RECQ1 DNA unwinding, red fluorescence kinetic read; Potency, µM (doses to about 57.3 µM), for the others: at the top dose activity, negative = inhibition, most hits filed as inhibitors; 240,000 compounds, 0.54% hits; AID 2549;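 also: plate controls were vehicle for no effect and no enzyme for full effect; nearly all actives have a fitted effect of over 30% in size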
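50 nM RECQ1T1 preincubated 15 min with compound in Tris pH 8.0 buffer with MgCl2, DTT, Tween-20 and 2.5 ug/ml poly(dI-dC); started with 200 nM TAMRA/BHQ-2 forked duplex and 2 mM ATP. Unwinding read as fluorescence (525/598 nm), two reads 2 h apart.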
TRb SRC2 PPI – inhibitors of human thyroid hormone receptor beta-SRC2 interaction; P10828; TRbeta-SRC2 peptide binding, fluorescence polarization; receptor liganded with 1 µM T3; Potency, µM (titrated, usually from 106 µM), inactives show at the highest dose activity change, negative = inhibition, most hits filed as inhibitors; 280,000 compounds, 0.065% hits; AID 1469;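 also: plate controls were bound peptide for no effect and peptide without receptor for full effect; nearly all actives have a fitted effect of over 50% in size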
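Quantitative HTS by FP: 0.6 uM TRb LBD, 20 nM labeled SRC2 20-mer, 1 uM T3, 5% DMSO; 5 hr ambient incubation; % activity per concentration and potencies from concentration series.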
WRN inhibitor – inhibitors of human WRN helicase; Q14191; WRN helicase unwinding, fluorescent forked duplex, kinetic; Potency, µM (titrated, usually from 114 µM), without a hit: at the top dose activity change, negative = inhibition, usual class: inhibitors; 360,000 compounds, 0.46% hits; also: nearly all actives have a fitted effect of over 55% in size
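Fluorescence dequenching readout, ex 525 nm/em 598 nm, kinetic mode: forked duplex DNA (100 nM final) with adjacent fluorophore and quencher unwound by WRN (20 nM final) with 2 mM ATP. Compound preincubation 15 min, room temperature.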
APE1 dye cs – DNA dye displacement counter-screen activity | shares compounds with APE1 inh-1 | DNA fluorescent dye displacement counterscreen, fluorescence | Potency, µM (highest dose often 28.5 µM), without a hit: top-dose activity change, negative = inhibition, actives largely listed as inhibitors | 480 compounds, 7% hits;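 also: loss of thiazole orange fluorescence as the dye is displaced from duplex DNA; 0% = ThO with dsDNA and no compound and -100% = ThO without dsDNA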
EndoIV counter – blocks E. coli endonuclease IV DNA cleavage | shares compounds with APE1 inh-1 | E. coli Endo IV, fluorogenic AP-site DNA cleavage | Potency, µM (titrated, usually from 27.1 µM), inactives show top-dose activity change, negative = inhibition, hits mostly inhibitors | 560 compounds, 4% hits;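 also: plate controls were uninhibited enzyme wells for no effect and no enzyme buffer wells for full effect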
APE1 inh-2 – APE1 (human) endonuclease inhibition, confirmation. AID 2572. Potency, µM (series often up to 57.1 µM), without a hit: at the top dose activity change, negative = inhibition, actives largely listed as inhibitors. shares compounds with APE1 inh-1. purified APE1, fluorogenic abasic-site DNA cleavage. 750 compounds, 44% hits; also: nearly all actives have a fitted effect of over 30% in size
APE1 FP inh – APE1 (human) DNA binding inhibition, fluorescence polarization; shares compounds with APE1 inh-1; APE1 binding to TAMRA-labelled double-stranded DNA, fluorescence polarization displacement; Potency, µM (titrated, usually from 28.5 µM), for the others: top-dose activity, negative = inhibition, usual class: inhibitors; 480 compounds, 7% hits
RECQ1 inh conf – confirmation of human RECQ1 helicase inhibitors. 610 compounds, 28% hits. RECQ1 helicase DNA unwinding, fluorescence. Potency, µM (series often up to 229 µM), inactives show at the top dose activity change, negative = inhibition, most hits filed as inhibitors. shares compounds with RECQ1 inh-1. AID 2708; also: nearly all actives have a fitted effect of over 45% in size
ADP FP counter – displaces ADP in a fluorescence polarization counter-screen for RECQ1 hits | AID 2711 | 530 compounds, 27% hits | shares compounds with RECQ1 inh-1 | Potency, µM (doses to about 228 µM), inactives show top-dose activity change, negative = inhibition, most hits filed as inhibitors | ADP fluorescence polarization displacement counterscreen; also: nearly all actives have a fitted effect of over 45% in size
RECQ1 inh-2 – RECQ1 helicase inhibition confirmed, round 2. shares compounds with RECQ1 inh-1. recombinant RECQ1 DNA unwinding, red fluorescence. Potency, µM (highest dose often 119 µM), for inactives: at the highest dose activity, negative = inhibition, most hits filed as inhibitors. 1,100 compounds, 15% hits. AID 504841; also: nearly all actives have a fitted effect of over 50% in size
Starred values were filed as active, the others as inactive; i = inactive; ? = inconclusive; . = no result given; ! = a repeat was not active; [ ] = another dose, or the depositor's remark. Unless noted, calls follow the shape of the dose curve; as a rule, active = well fitted curve in the direction sought with a large enough effect; inconclusive = small, poorly fitted or top-dose-only effect, or another doubt; inactive = no such curve, though single readings can be large; an effect the other way counts as inactive or inconclusive. Unless noted, % is scaled to controls: 0 for no effect and ±100 for the full control effect; potency is read from the fitted curve at half-maximal effect.

SMILES	TR SRC2 fluor cs	APE1 inh-1	BLM inh	RECQ1 inh-1	TRb SRC2 PPI	WRN inhibitor	APE1 dye cs	EndoIV counter	APE1 inh-2	APE1 FP inh	RECQ1 inh conf	ADP FP counter	RECQ1 inh-2
O=c1oc2c(O)c(O)cc3c(=O)oc4c(O)c(O)cc1c4c23	?	0.045µM*!	2µM*	0.56µM*	-2%	.	0.089µM*	?	0.014µM*	28µM*	?	4.5µM*	.
O=C(CN1C(=O)c2ccccc2Sc2ncccc21)Nc1cccc(C(F)(F)F)c1	-2%	.	-7%	.	-8%	.	.	.	.	.	.	.	.
Cc1cccc(N2CCN(S(=O)(=O)c3ccc4c(c3)CCN4C(=O)CCC(=O)O)CC2C)c1 (stereo unspecified)	1%	-4%	-5%	-8%	3%	-33%	.	.	.	.	?	?	.
COc1cccc(/C=C2\SC(=O)NC2=O)c1OCc1ccc(C(=O)O)cc1	-1%	?	-1%	i	-6%	-9%	.	.	-22%	.	.	.	.
COc1ccc(NC(=O)c2cc(-c3ccco3)nc3ccccc23)cc1S(=O)(=O)N1CCOCC1	?	4µM*	?	?	5%	?	13µM*	3%	13µM*	?	.	.	?
COc1cc2c(ccc3cc(OC)c(OC)c(O)c32)cc1O	-9%	0.71µM*	25µM*	11µM*	0%	18µM*	?	?	0.63µM*	?	40µM*	50µM*	.
CCC1NC(=O)C(NC(=O)c2ncccc2O)C(C)OC(=O)C(c2ccccc2)NC(=O)C2CC(=O)CCN2C(=O)C(Cc2ccccc2)N(C)C(=O)C2CCCN2C1=O (stereo unspecified)	.	.	-2%	.	.	.	.	.	.	.	.	.	.
COc1cc(C)c(NC(=O)c2cccc(S(=O)(=O)N3CCCC3)c2)cc1OC	.	-4%	.	.	.	6%	.	.	.	.	.	.	.
COc1ccccc1/C=c1\sc2nc(-c3ccco3)nn2c1=O	0%	?	-29%	?	0%	40µM*	-7%	-1%	5µM*	?	.	.	?
O=C1/C(=C/c2ccc(O)c(O)c2)Oc2cc(O)ccc21	-15%	?	-15%	?	-2%	?	-5%	177%	?	27%	.	.	56µM*
Cc1cccc(NC(=O)CN2C(=O)c3cccnc3Oc3ccc(Cl)cc32)c1C	9%	.	-8%	.	3%	.	.	.	.	.	.	.	.
O=C(NN1C(=O)/C(=C/C=C/c2ccco2)SC1=S)c1ccncc1	-20%	4.5µM*	2%	3.5µM*	-4%	3.2µM*	1%	86%	4.5µM*	?	22µM*	13µM*	.
CCOc1ccc(CCNC(=O)Cn2nnc(-c3ccc(C(F)(F)F)cc3)n2)cc1OCC	2%	.	-2%	.	-2%	.	.	.	.	.	.	.	.
O=C(NC(Cc1c[nH]c2ccccc12)C(=O)O)/C(=C/c1ccc(F)cc1)NC(=O)c1ccccc1 (stereo unspecified)	-5%	0%	-4%	-3%	-5%	-4%	.	.	.	.	9%	0%	.
O=c1[nH]c(Nc2ccccc2)cc2ccccc12	1%[53 µM]	?	3%	?	-53%[53 µM]	-49%[57.1 µM]	.	.	.	.	.	.	?
COc1ccc(C(=O)CC(=O)c2ccc(C(C)(C)C)cc2)cc1	0%	8.9µM*	-15%	32µM*	-8%	-6%	?	-3%[57.1 µM]	7.9µM*	?	13µM*	?	?
CC1=[N+](C)c2ccc3ccccc3c2C1(C)C	4.5µM*[fluorescent]	14µM*	-9%	3.5µM*	32µM*	25µM*	1%	?	?	58%	7.9µM*	2.8µM*	22µM*
CC(=O)OCCNc1cc(SCc2ccco2)c2nonc2c1[N+](=O)[O-]	-17%	13µM*	-19%	7.1µM*	-6%	?	-8%	-3%	14µM*	-6%	20%[114 µM]	.	-23%
O=C(NN1C(=O)C2CC=C(Cl)CC2C1=O)c1ccncc1 (stereo unspecified)	2%	?	-14%	13µM*	4%	?	.	.	-18%	.	32µM*	?	13µM*
Cn1ncc([N+](=O)[O-])c1C(=O)Nc1ccc(-c2nc3ccccc3[nH]2)cc1	-5%	-3%	-6%	?	2%	-10%	.	.	.	.	.	.	.
